Compounds with a hit are over-represented: about 1.4% of the library has one in this group of screens.
PLAP act – human PLAP activation; P05187; purified PLAP enzyme, luminescent substrate read-out; stronger effect = higher value; activation fold at 20 µM; actives 1.2% (n = 96,000); AID 696; in the data active = activation fold above about 2
C1s block – human complement C1s inhibition. P09871. purified C1s, fluorogenic AMC substrate, pooled mixtures. mean inhibition % of two 10-compound mixtures (stronger effect = higher value), % at 5 µM (by protocol). actives 0.16% (n = 62,000). AID 538;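 active = inhibition above 20% in each of the two 10-compound mixture wells holding the compound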;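 also: 0% = enzyme wells lacking compound mixture and 100% = no-enzyme blank wells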
FXIa mix inh – inhibitors of human coagulation factor XIa, pooled mixtures | P03951 | purified FXIa, fluorogenic substrate | inhibition, % at 5 µM | actives 0.19% (n = 62,000) | AID 680;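 also: each value is inhibition by a whole ten-compound pool holding the compound; 0% = enzyme with no mixture and 100% = wells lacking enzyme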
FXIIa inh mix – inhibitors of human coagulation factor XIIa, pooled mixtures. P00748. purified FXIIa, fluorogenic substrate. inhibition, % at 5 µM. actives 0.2% (n = 62,000);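 also: 0% = enzyme without compound and 100% = no enzyme blank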
Target sequence (P00748 20-372 limits assumed): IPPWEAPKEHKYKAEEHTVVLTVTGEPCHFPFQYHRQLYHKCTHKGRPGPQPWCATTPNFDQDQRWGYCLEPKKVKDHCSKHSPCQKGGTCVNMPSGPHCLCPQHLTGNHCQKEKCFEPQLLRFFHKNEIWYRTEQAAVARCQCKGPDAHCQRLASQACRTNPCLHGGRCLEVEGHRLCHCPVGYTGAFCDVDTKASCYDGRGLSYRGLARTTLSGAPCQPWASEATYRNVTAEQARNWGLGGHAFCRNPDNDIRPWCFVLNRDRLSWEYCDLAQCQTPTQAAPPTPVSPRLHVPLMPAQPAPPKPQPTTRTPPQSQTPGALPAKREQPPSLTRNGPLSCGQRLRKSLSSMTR
Target sequence (P00748 373-615 limits assumed): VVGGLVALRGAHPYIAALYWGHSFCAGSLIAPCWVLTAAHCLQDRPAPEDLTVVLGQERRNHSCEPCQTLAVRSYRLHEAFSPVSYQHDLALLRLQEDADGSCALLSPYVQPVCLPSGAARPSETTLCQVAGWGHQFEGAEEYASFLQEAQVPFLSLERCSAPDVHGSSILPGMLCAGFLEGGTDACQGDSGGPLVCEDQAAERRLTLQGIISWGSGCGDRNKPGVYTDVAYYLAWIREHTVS
Cathepsin G inh – blocks human cathepsin G enzyme activity; P08311; purified enzyme, AMC-tetrapeptide fluorescence, pooled mixtures; inhibition, % at 5 µM (by protocol); actives 0.2% (n = 62,000); AID 581;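 active = inhibition above 20% in each of the two mixture wells holding the compound; inactive = inhibition of 20% or less in either well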;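 also: 0% = enzyme control without mixture and 100% = blank lacking enzyme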
HePTP inh – inhibitors of human HePTP phosphatase; P35236; recombinant HePTP phosphatase activity, OD absorbance; inhibition, % at 20 µM; actives 0.64% (n = 110,000); AID 521; in the data active = inhibition above about 50%;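 also: plate controls were vehicle for no effect and reference inhibitor for full effect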
Active calls of the source: *; nt = no result shown; ! = not active in a repeat. Rule as the data show it, unless noted: active = inhibition above about 20% (passing the limit was not always enough); inactive = the rest.

SMILES	PLAP act	C1s block	FXIa mix inh	FXIIa inh mix	Cathepsin G inh	HePTP inh
Cc1c(Cl)cccc1N1C(=O)C2C3C=CC(C3=C3CCCCC3)C2C1=O (centres undefined)	nt	nt	nt	nt	nt	6
CN(C)S(=O)(=O)c1cccc(COC(=O)C2=COCCO2)c1	1.1	11	6	21*	12	6
CCOc1ccccc1N1C(=O)NC(=O)/C(=C/C=C/c2ccco2)C1=O	nt	nt	nt	nt	nt	5
Cc1ccc(C(=O)NC(NC(=S)Nc2cc(C)ccc2C)C(Cl)(Cl)Cl)cc1 (centres undefined)	nt	nt	nt	nt	nt	75*
COC(=O)Cc1[nH]nc2c1C(c1c[nH]c3ccccc13)C(C#N)=C(N)O2 (centres undefined)	1	-67	-2	-8	0	3
CCOc1ccc2nc(SCc3ccc(C(=O)OC)o3)[nH]c2c1	2.2*	-5	9	4	4	11
CC(C)c1nc2ccc(NC(=O)C34CC5CC(CC(C5)C3)C4)cc2[nH]1	2*	nt	nt	nt	nt	nt
O=C(N=Nc1c(O)n(CN2CCOCC2)c2ccc(Br)cc12)c1cccnc1	nt	nt	nt	nt	nt	2
O=C(Nc1ccc(Cc2ccncc2)cc1)C1CCC(N2C(=O)C3C4C=CC(C4)C3C2=O)CC1 (centres undefined)	2.1*	nt	nt	nt	nt	nt
O=C(Nc1ccsc1C(=O)NC1CCCCC1)c1ccc(F)cc1	1	nt	nt	nt	nt	nt
CCOC(=O)COc1ccccc1/C=N/NC(=O)COc1ccc(Br)cc1OC	nt	nt	nt	nt	nt	11
CNc1ccc2c(O)cc(S(=O)(=O)O)cc2c1	nt	nt	nt	nt	nt	54*
OCCN1CCOCCN(CCO)CCOCC1	2*	0	4	-20	-6	-8
Cn1c(=O)c2cc(S(=O)(=O)NC(C(=O)Nc3cccnc3)c3ccccc3)ccc2n(C)c1=O (centres undefined)	2.6*	10	5	-3	11	4
CC(C)CN1C(=O)c2ccc(C(=O)NN3C(=O)c4ccccc4C3=O)cc2C1=O	nt	nt	nt	nt	nt	-3
CC(C)n1nnnc1SCC(=O)NCc1ccco1	nt	-1	22*	-5	8	8
COc1ccc(OCCSc2ncn[nH]2)cc1	1.2	nt	nt	nt	nt	nt
Cc1nc(NC(=O)c2cc3c(C)nn(-c4ccccc4)c3s2)sc1C(=O)Nc1ccccc1	2.3*	nt	nt	nt	nt	nt
COc1ccc(C2NC(=S)NC(C)=C2C(=O)Nc2ccccc2Cl)c(OC)c1 (centres undefined)	nt	nt	nt	nt	nt	-11
CC(NC(=O)CN1CCN(C)CC1)C1CC2CCC1C2 (centres undefined)	nt	nt	nt	nt	nt	1
Cc1ccc(C(=O)Nc2ccc(Nc3ccccc3)cc2)cc1[N+](=O)[O-]	nt	nt	nt	nt	nt	10
COc1ccc(NC(=O)C2C3CCC(C3=C(C)C)C2C(=O)O)cc1 (centres undefined)	nt	nt	nt	nt	nt	5
O=C1C(=C2c3ccccc3C(=O)C2C2c3ccccc3Oc3ccccc32)C(=O)c2ccccc21 (centres undefined)	nt	nt	nt	nt	nt	-2
C=CCn1c(SC(C)C(=O)NC2(C#N)CCCCC2)nnc1-c1ccc(OC)cc1 (centres undefined)	1.2	3	22*	4	8	19
c1ccc(-c2c(-c3ccccc3)n(Cc3ccco3)c3ncnc(NCCCn4ccnc4)c23)cc1	90	nt	nt	nt	nt	nt
SMILES	PLAP act	C1s block	FXIa mix inh	FXIIa inh mix	Cathepsin G inh	HePTP inh
CCCCCCCCNc1nc(OC)nc(OC)n1	nt	nt	nt	nt	nt	68*
O=c1cc(-c2ccc([N+](=O)[O-])cc2)nc2cc(-c3ccc(F)cc3)[nH]n12	nt	nt	nt	nt	nt	12
Clc1ccc(CSc2nccn2Cc2ccccc2)cc1	1.1	nt	nt	nt	nt	nt
O=C(Nc1c(C(=O)N2CCOCC2)cnn1-c1ccccc1)c1cccs1	nt	nt	nt	nt	nt	6
O=C1Nc2ccccc2C1=Cc1nc2ccccc2c(=O)n1-c1ccccc1[N+](=O)[O-]	nt	nt	nt	nt	nt	1
COc1ccc(/C=C2/SC(=S)NC2=O)cc1OCc1ccc(Cl)cc1	nt	nt	nt	nt	nt	10
O=C(CC1S/C(=N\N=C\c2ccco2)NC1=O)Nc1ccc(C(=O)O)cc1 (centres undefined)	nt	nt	nt	nt	nt	101*
O=C(N/N=C/c1ccc(-c2ccc(S(=O)(=O)Nc3ncccn3)cc2)o1)c1cc2ccccc2cc1O	1.9	nt	nt	nt	nt	nt
CCCOC(=O)c1ccc(NC(=O)COc2ccc(OC)cc2)cc1	nt	nt	nt	nt	nt	-15
CCOc1ccc2nc(SCC(=O)Nc3ccc4c(c3)OCCO4)[nH]c2c1	2.1*	nt	nt	nt	nt	nt
CCCC(=O)Nc1cccc(NC(=O)c2cc(Br)ccc2I)c1	nt	nt	nt	nt	nt	-10
COC(=O)C1=C(C)NC(=O)/C1=C\c1ccc(Br)cc1	nt	nt	nt	nt	nt	67*
O=[N+]([O-])c1cccc(S(=O)(=O)NCc2ccncc2)c1	nt	nt	nt	nt	nt	103*
COc1cccc(-c2cc(C(=O)NCc3ccc(Cl)cc3)no2)c1	1.2	-34	19	-21	47	8
O=C(N/N=C/c1ccccn1)c1ccc(Br)o1	2.4*	nt	nt	nt	nt	nt
COc1ccc(-c2nc3ccccc3c(C(=O)Nc3ccc(C)cc3)c2C)cc1	nt	nt	nt	nt	nt	104*
CC1=C(C#N)c2nc(N)c(C#N)c(C)c2/C1=C/c1ccc(-c2cccc(C(=O)O)c2)o1	nt	nt	nt	nt	nt	103*
Cc1ccccc1C(=O)NNC(=S)NC(=O)COc1ccccc1	2.4*	nt	nt	nt	nt	nt
Cn1cnnc1SCC(=O)N1N=C2/C(=C/c3ccco3)CCCC2C1c1ccco1 (centres undefined)	1.3	nt	nt	nt	nt	nt
O=C1c2ccccc2C(=O)N1c1nc(-c2cccs2)cs1	1.2	13	2	20*	15	10
CC(C)c1ccc(N(CC(=O)Nc2ccccc2Cl)S(=O)(=O)c2ccccc2)cc1	nt	nt	nt	nt	nt	2
O=C(Nc1ccc2oc(=O)ccc2c1)c1cccnc1	nt	23*	16	-1	16	10
O=C(Cc1ncn[nH]1)NCCc1ccccc1	2.4*	13	8	-4	8	2
C=CCn1c(N2C(=O)CC(Cc3ccccc3)C2=O)nc2ccccc21 (centres undefined)	2.5*	12	4	7	11	2
O=C1NC(=S)S/C1=C/c1ccc(Sc2ccccc2)o1	nt	nt	nt	nt	nt	87*
SMILES	PLAP act	C1s block	FXIa mix inh	FXIIa inh mix	Cathepsin G inh	HePTP inh
CCOc1ccc2nc(NC(=O)c3cc(C)cc(C)c3)sc2c1	nt	nt	nt	nt	nt	9
COc1cc2nc(-c3cccs3)oc(=O)c2cc1OC	nt	11	7	4	22*	6
COc1ccc(NC(=O)N2CCN(c3cccc(C(F)(F)F)c3)CC2)cc1	0.9	1	0	1	6	4
COc1cccc(NC(=O)CCc2ccccc2)c1	nt	nt	nt	nt	nt	-10
CS(=O)(=O)N(Cc1ccc(C(=O)Nc2cccc(C(F)(F)F)c2)cc1)c1cccc(Cl)c1	nt	nt	nt	nt	nt	-11
CCOC(=O)N1CCN(C(=O)CC(=O)Nc2ccc3nc4n(c(=O)c3c2)CCCCC4)CC1	1.6	-10	8	47*	1	10
CC(C)Nc1nc(Cl)nc(NNC(=O)C(C)Oc2ccccc2)n1 (centres undefined)	2.2*	nt	nt	nt	nt	nt
COc1ccc(N2CC(O)=C(c3nc(C)cs3)C2=N)cc1	2*	-24	6	4	1	8
Cc1[nH]nc2c1C(c1ccc(F)cc1)C1=C(CC(C)(C)CC1=O)N2 (centres undefined)	0.9	1	4	1	5	8
Cc1ccc(C)n1-c1ccc(C(=O)O)cc1	1.6	nt	nt	nt	nt	nt
CCCCOc1ccc(N2C(=O)CC(NCCc3ccc(S(N)(=O)=O)cc3)C2=O)cc1 (centres undefined)	2.1*	nt	nt	nt	nt	nt
CCN(CC)CCn1nc(C)nc1-c1ccccc1O	2.3*	-3	4	10	4	0
O=C(Nc1cccc(Cl)c1)C1(c2ccccc2)CC1(Cl)Cl (centres undefined)	nt	nt	nt	nt	nt	4
O=C(CSc1n[nH]c(-c2ccncc2)n1)c1ccccc1	0.9	4	1	28	11	1
